Experimental data reported in PubChem BioAssay AID1159580 (chemical genetic matrix, 2015).
Among all 5,500 compounds or so, about 2,000 (36%) were called active. Roughly 18% stayed inconclusive and do not appear here. Rule as the data show it: active = normalized growth mostly below about 0.91 (no sharp cut-off); inconclusive = no clear call, values can overlap the other calls; inactive = mostly above about 0.92. The list shows a part of the results.

Test: chemical genetic growth profiling, strain panel (AID 1159580);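 also: tested at 20 µM; growth read once vehicle control cultures reached saturation at 30 °C; 1 = growth at the plate median or of vehicle wells; lower values mean less growth of the strain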
Conditions: growth OD

Measured: normalized growth

CCC(Cc1c(I)cc(I)c(N)c1I)C(=O)O (stereo unspecified)
inactive: S. cerevisiae deletion strains, locus YKL009W, strain mrt4, hits give low values 0.974 | S. cerevisiae deletion strains, locus YKL068W, hits give low values 0.986 | S. cerevisiae deletion strains, locus YKL085W, strain MDH1 (second series), hits give low values 0.982 | S. cerevisiae deletion strains, locus YKL085W, strain MDH1, hits give low values 0.982 | S. cerevisiae deletion strains, locus YKL160W, strain elf1, hits give low values 0.961 | S. cerevisiae deletion strains, locus YKL190W, strain CNB1, hits give low values 1 | S. cerevisiae deletion strains, locus YKR001C, strain vps1, hits give low values 0.996 | S. cerevisiae deletion strains, locus YKR026C, strain gcn3, hits give low values 0.946 | S. cerevisiae deletion strains, locus YKR091W, strain srl3, hits give low values 0.941 | S. cerevisiae deletion strains, locus YLL001W, strain dnm1, hits give low values 0.977 | S. cerevisiae deletion strains, locus YLL026W, hits give low values 0.96 | S. cerevisiae deletion strains, locus YLL041C, strain sdh2, hits give low values 0.954 | S. cerevisiae deletion strains, locus YLR027C, strain aat2, hits give low values 0.964 | S. cerevisiae deletion strains, locus YLR039C, strain RIC1, hits give low values 0.933 | S. cerevisiae deletion strains, locus YLR058C, strain SHM2, hits give low values 1 | S. cerevisiae deletion strains, locus YLR102C, strain apc9, hits give low values 0.999 | S. cerevisiae deletion strains, locus YLR262C, strain YPT6, hits give low values 0.936 | S. cerevisiae deletion strains, locus YLR268W, strain sec22, hits give low values 1 | S. cerevisiae deletion strains, locus YLR330W, strain CHS5, hits give low values 0.999 | S. cerevisiae deletion strains, locus YLR342W, strain FKS1 (second series), hits give low values 1 | S. cerevisiae deletion strains, locus YLR342W, strain FKS1, hits give low values 0.944 | S. cerevisiae deletion strains, locus YLR357W, strain rsc2, hits give low values 1.02 | S. cerevisiae deletion strains, locus YLR370C, strain arc18, hits give low values 0.95 | S. cerevisiae deletion strains, locus YLR371W, strain rom2, hits give low values 1 | S. cerevisiae deletion strains, locus YLR384C, strain iki3, hits give low values 0.954 | S. cerevisiae deletion strains, locus YLR418C, strain cdc73, hits give low values 1.02 | S. cerevisiae deletion strains, locus YML016C, strain PPZ1, hits give low values 0.995 | S. cerevisiae deletion strains, locus YML032C, strain rad52, hits give low values 1.02 | S. cerevisiae deletion strains, locus YML120C, strain ndi1, hits give low values 0.95 | S. cerevisiae deletion strains, locus YML124C, strain tub3, hits give low values 0.992 | S. cerevisiae deletion strains, locus YMR058W, strain fet3, hits give low values 0.944 | S. cerevisiae deletion strains, locus YMR078C, strain ctf18, hits give low values 1 | S. cerevisiae deletion strains, locus YMR125W, strain sto1, hits give low values 0.948 | S. cerevisiae deletion strains, locus YMR129W, hits give low values 0.932 | S. cerevisiae deletion strains, locus YMR205C, strain PFK2, hits give low values 0.906 | S. cerevisiae deletion strains, locus YMR223W, strain ubp8, hits give low values 1.01 | S. cerevisiae deletion strains, locus YMR231W, strain pep5, hits give low values 0.97 | S. cerevisiae deletion strains, locus YMR263W, strain SAP30, hits give low values 0.989 | S. cerevisiae deletion strains, locus YMR307W, strain GAS1, hits give low values 0.963 | S. cerevisiae deletion strains, locus YNL067W, strain RPL9B, hits give low values 1.01 | S. cerevisiae deletion strains, locus YNL128W, strain TEP1, hits give low values 1.01 | S. cerevisiae deletion strains, locus YNL153C, strain GIM3, hits give low values 1.01 | S. cerevisiae deletion strains, locus YNL209W, strain ssb2, hits give low values 0.966 | S. cerevisiae deletion strains, locus YNL233W, strain BNI4, hits give low values 1.01 | S. cerevisiae deletion strains, locus YNL248C, strain rpa49, hits give low values 0.887 | S. cerevisiae deletion strains, locus YNL250W, strain rad50, hits give low values 0.994 | S. cerevisiae deletion strains, locus YNL271C, strain bni1, hits give low values 0.979 | S. cerevisiae deletion strains, locus YNL298W, strain CLA4, hits give low values 0.981 | S. cerevisiae deletion strains, locus YNL307C, strain MCK1, hits give low values 0.997 | S. cerevisiae deletion strains, locus YNL322C, strain KRE1 (second series), hits give low values 0.932 | S. cerevisiae deletion strains, locus YNL322C, strain KRE1, hits give low values 1 | S. cerevisiae deletion strains, locus YNR049C, strain mso1, hits give low values 0.925 | S. cerevisiae deletion strains, locus YNR052C, strain pop2, hits give low values 0.998 | S. cerevisiae deletion strains, locus YOL006C, strain TOP1, hits give low values 1.01 | S. cerevisiae deletion strains, locus YOL012C, strain htz1 1.15 | S. cerevisiae deletion strains, locus YOL147C, strain pex11, hits give low values 0.999 | S. cerevisiae deletion strains, locus YOR001W, strain rrp6, hits give low values 1 | S. cerevisiae deletion strains, locus YOR061W, strain CKA2, hits give low values 0.997 | S. cerevisiae deletion strains, locus YOR069W, strain VPS5, hits give low values 0.999 | S. cerevisiae deletion strains, locus YOR080W, strain dia2, hits give low values 0.95 | S. cerevisiae deletion strains, locus YOR083W, strain WHI5, hits give low values 0.949 | S. cerevisiae deletion strains, locus YOR106W, strain vam3, hits give low values 0.943 | S. cerevisiae deletion strains, locus YOR136W, strain idh2, hits give low values 1.02 | S. cerevisiae deletion strains, locus YOR144C, strain elg1, hits give low values 0.985 | S. cerevisiae deletion strains, locus YOR184W, strain ser1, hits give low values 1.01 | S. cerevisiae deletion strains, locus YOR265W, strain rbl2, hits give low values 0.951 | S. cerevisiae deletion strains, locus YOR270C, strain vph1, hits give low values 0.784 | S. cerevisiae deletion strains, locus YOR290C, strain snf2, hits give low values 0.92 | S. cerevisiae deletion strains, locus YOR316C, strain cot1, hits give low values 0.999 | S. cerevisiae deletion strains, locus YPL051W, strain arl3, hits give low values 0.925 | S. cerevisiae deletion strains, locus YPL055C, strain LGE1, hits give low values 1.04 | S. cerevisiae deletion strains, locus YPL078C, strain atp4, hits give low values 0.974 | S. cerevisiae deletion strains, locus YPL106C, strain sse1, hits give low values 0.951 | S. cerevisiae deletion strains, locus YPL240C, strain hsp82, hits give low values 0.939 | S. cerevisiae deletion strains, locus YPL241C, strain CIN2, hits give low values 0.975 | S. cerevisiae deletion strains, locus YPR119W, strain clb2, hits give low values 0.988 | S. cerevisiae deletion strains, locus YPR141C, strain kar3, hits give low values 0.988 | S. cerevisiae deletion strains, locus YPR163C, strain tif3, hits give low values 1.01 | S. cerevisiae deletion strains, locus YPR167C, strain met16, hits give low values 1 | S. cerevisiae deletion strains, strain wtn01, hits give low values 1 | S. cerevisiae strains, strain wild type, hits give low values 0.999
active: S. cerevisiae deletion strains, locus YLR113W, strain HOG1, hits give low values 0.127 | S. cerevisiae deletion strains, locus YLR221C, strain rsa3, hits give low values 0.876 | S. cerevisiae deletion strains, locus YLR258W, strain gsy2, hits give low values 0.909 | S. cerevisiae deletion strains, locus YLR262C, strain YPT6 (second series), hits give low values 0.698 | S. cerevisiae deletion strains, locus YLR320W, strain mms22, hits give low values 0.873 | S. cerevisiae deletion strains, locus YNL071W, strain lat1, hits give low values 0.689 | S. cerevisiae deletion strains, locus YNL183C, strain NPR1, hits give low values 0.0218 | S. cerevisiae deletion strains, locus YOR070C, strain gyp1, hits give low values 0.917 | S. cerevisiae deletion strains, locus YOR231W, strain MKK1, hits give low values 0.113 | S. cerevisiae deletion strains, locus YPL256C, strain CLN2, hits give low values 0.126
